Screens as filed in PubChem.
Artemis endo inh: blocks endonuclease activity of human Artemis; Q96SD1; recombinant Artemis, quenched FAM hairpin cleavage fluorescence; inhibition, % at 10 µM; 30,000 tested, 0.78% active; AID 686954;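 active = at 10 µM dose, at least 30% inhibition, measured as corrected fluorescence normalized to stimulator and neutral control wells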
Target sequence (Q96SD1 whole entry, looked up): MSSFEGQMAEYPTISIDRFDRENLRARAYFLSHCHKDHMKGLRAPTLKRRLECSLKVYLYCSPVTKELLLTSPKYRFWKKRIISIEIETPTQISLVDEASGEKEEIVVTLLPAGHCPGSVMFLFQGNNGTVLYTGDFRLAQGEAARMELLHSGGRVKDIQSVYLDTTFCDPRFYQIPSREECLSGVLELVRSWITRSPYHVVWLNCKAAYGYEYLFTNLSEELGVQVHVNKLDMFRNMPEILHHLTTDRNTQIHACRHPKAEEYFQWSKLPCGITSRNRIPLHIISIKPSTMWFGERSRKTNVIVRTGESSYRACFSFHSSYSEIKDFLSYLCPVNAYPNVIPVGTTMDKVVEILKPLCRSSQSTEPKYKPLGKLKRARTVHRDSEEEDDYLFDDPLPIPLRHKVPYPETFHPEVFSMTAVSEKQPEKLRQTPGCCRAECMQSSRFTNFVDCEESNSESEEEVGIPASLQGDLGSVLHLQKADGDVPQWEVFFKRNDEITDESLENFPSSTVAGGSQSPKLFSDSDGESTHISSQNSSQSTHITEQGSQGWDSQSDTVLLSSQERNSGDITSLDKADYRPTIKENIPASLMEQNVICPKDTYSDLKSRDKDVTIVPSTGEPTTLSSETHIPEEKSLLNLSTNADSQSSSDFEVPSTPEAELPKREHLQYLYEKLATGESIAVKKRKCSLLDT
A number is an active result; n = inactive. The entries come from a sample that favours hits as a whole.

SMILES	Artemis endo inh
CCn1nc(-c2cccs2)nc2c(=O)n(C)c(=O)nc1-2	71
CNP(=S)(NC)OCCOc1ccc(OC)cc1	n
CCc1nc2ccc(Br)cc2c(=O)n1-c1ccccc1C(F)(F)F	n
O=C1c2ccccc2C2(c3ccc(Cl)cc3)NCCN12 (configuration not stated)	n
CC(C(=O)c1c[nH]c2ccccc12)N1CCc2ccccc2C1 (configuration not stated)	n
Cc1ccc(N2C(=O)/C(=C/N3CCN(C(=O)c4ccco4)CC3)C(=O)NC2=S)cc1C	31
Cc1ccc2c(c1)C(c1ccccc1)NCC(=O)N2 (configuration not stated)	n
CCOC(=O)c1c(-n2c(C)cc(/C=C3/C(=O)NC(=O)N(CC)C3=O)c2C)sc2c1CCCC2	35
CCOc1ccccc1N1C(=O)NC(=O)C(CCc2ccncc2)(CCc2ccncc2)C1=O	n
O=C(CN1CCN(Cc2ccc(Cl)cc2)C1=O)N1CCC2(CC1)OCCO2	n
COc1ccc(-n2c(SC)nc3ccccc3c2=O)cc1	n
CCCCCCOC(=O)c1ccccc1N	n
COc1cc2c(C(=O)N3CCN(C)CC3)c(C)n(C)c2cc1Br	n
O=c1c2ccccc2nc(-c2cccs2)n1-c1ccccc1	n
O=C(CCS(=O)(=O)c1ccc(Br)cc1)N1CCC2(CC1)OCCO2	n
